Results on 63 compounds are retold here after PubChem BioAssay AID602248 (The Scripps Research Institute Molecular Screening Center, 2012).

The structures appear in SMILES notation. The whole screen tested about 360,000 compounds, of which about 1,700 (0.47%) were called active. This excerpt belongs to a sample that is enriched for actives. A number with no mark means an inactive call. Cut-off read from the data, not from the text of the source: active = activation above about 15%; inactive = the rest.

The assay can be described thus: counter-screen for M1 agonists: effect in parental CHO-K1 cells (AID 602248).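 Note: untransfected CHO-K1 host cells lacking M1 receptor as counterscreen.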 Particulars: Fluo-8 calcium fluorescence, at 3 µM, active compounds read high, scaled to maximal ATP response, vehicle zero. For orientation: The purpose of a counterscreen is to sort out artefacts and off-target activity.
Turning to `Cc1ccc(S(=O)(=O)N2CCCC(C(=O)N3CCN(C)CC3)C2)cc1` (stereo not drawn), the activation was 1.9%.

On to `CC1CCC(NC(=O)CN(C)S(=O)(=O)c2ccc3c(c2)c(=O)n(C)c(=O)n3C)CC1` (stereo not drawn), for which the activation was 15.6% (active).

Regarding `O=C(Nc1ccc2ccccc2c1)/C(=C\c1ccc2c(c1)OCO2)NC(=O)c1ccco1`, the activation is 1.3%.

On to `O=C1Nc2ccccc2NC(c2ccc3c(c2)OCO3)=C1N(Cc1ccc(F)cc1)C(=O)c1ccco1`, for which the activation is 1.41%.

For `CCOC(=O)C1CCN(Cc2ccc(-c3ccccc3)cc2)CC1`, the activation was 2.64%.

On to `CC(C)(C)C(=O)NNC(=O)c1ccc(Oc2cc(Cl)cc(Cl)c2)o1`, for which the activation was 0.25%.

In the case of `O=S(=O)(Nc1ccccc1)c1ccc(NS(=O)(=O)c2cccs2)cc1`, the activation was 1.02%.

Regarding `Cc1ccc(S(=O)(=O)Nc2nc(CN3CCOCC3)nc3sc(C)c(C)c23)cc1`, the activation was 0.12%.

With `CCCCC(CC)CNC(=O)C(=O)C1C(=O)Nc2ccccc21` (stereo not drawn), the activation is -0.65%.

As for `O=C(CSc1nnc(CN2CCCC2)n1-c1ccc(F)cc1)c1ccc2c(c1)OCO2`, the activation was 1.52%.

Consider `CN1C(C)(C)CC(NC(=O)CCC(=O)NC2CC(C)(C)N(C)C(C)(C)C2)CC1(C)C`, for which the activation was 0.35%.

Turning to `CC(C)(C)NC(=O)CN1CCC(NC(=O)C23CC4CC(CC(C4)C2)C3)CC1`, the activation was 0.73%.

`COc1ccc(C(=O)NC(=S)NNC(=O)CCc2ccccc2)cc1`: the activation was 21.1% (active).

With `CC(NC(=S)Nc1ccc(OC(F)F)cc1)c1ccc(F)cc1` (stereo not drawn), the activation is 18.2% (active).

Consider `O=C(O)CCCC(=O)Nc1ccc(Oc2cccc(C(F)(F)F)c2)nc1`, for which the activation is 0.38%.

As for `CS(=O)(=O)N(CC(=O)Nc1ccc(F)cc1F)c1cccc([N+](=O)[O-])c1`, the activation is 0.11%.

Regarding `COc1cc(NC(=O)COC(=O)CSc2ccc3ccccc3c2)c(C)cc1[N+](=O)[O-]`, the activation was 5.21%.

Turning to `Cc1nc(N)c(Br)c(C)c1Br`, the activation was -0.78%.

On to `CN1CCN(CCNC(=O)Nc2ccc([N+](=O)[O-])cc2)CC1`, for which the activation was 0.55%.

Turning to `COCc1cc(C)nc2sc3c(=O)n(-c4cccc5ccccc45)nnc3c12`, the activation is 0.44%.

Take `COC(=O)COc1ccc2c(=O)c(Oc3ccccc3Br)coc2c1`: the activation is 0.1%.

`CCOC(=O)[C@H]1[C@H]2COc3ccc(Cl)cc3[C@@H]2N2C(=O)c3cc(C)ccc3NC(=O)[C@@]12C`: the activation is -0.51%.

Regarding `O=C1CCC(=O)N(O)CCCCCNC(=O)CCC(=O)N(O)CCCCCNC(=O)CCC(=O)N(O)CCCCCN1`, the activation was -0.15%.

On to `OCC1(Cc2ccccc2C(F)(F)F)CCN(Cc2ccncc2)CC1`, for which the activation is 1.74%.

With `O=C(Nc1ccccc1)c1ccc2nsnc2c1`, the activation is -0.09%.

`O=C(Nc1cccc(Cl)c1)Nc1ccccc1NS(=O)(=O)c1cccs1`: the activation was 15.3% (active).

Consider `O=C(CCCN1CCc2[nH]c3ccc(F)cc3c2C1)c1ccc(F)cc1`, for which the activation is 24% (active).

`Cc1ccccc1N/C(SCc1ccc(Cl)cc1)=C(/C#N)C(N)=O`: the activation was 0.43%.

With `COc1ccc(Cl)cc1NC(=O)CN(C)Cc1ccc(OC)c(OC)c1`, the activation was 6.25%.

On to `Cc1onc(-c2ccccc2)c1C(=O)NNC(=S)NC(=O)c1ccc(F)cc1`, for which the activation is 28.7% (active).

For `CN(c1ccccc1)S(=O)(=O)c1ccc(NC(=O)COc2ccccc2)cc1`, the activation is 7.3%.

Regarding `O=C(O)C(NS(=O)(=O)c1cccc2nsnc12)c1ccccc1` (stereo not drawn), the activation was 0.41%.

For the compound `O=C(Nc1ncc([N+](=O)[O-])s1)C1COc2ccccc2O1` (stereo not drawn), the activation is 15.9% (active).

Consider `C=CCN1C2CCCC1CC(NC(=S)Nc1cccc(OC)c1)C2` (stereo not drawn), for which the activation was 1.29%.

Regarding `COC(=O)[C@]12CCCCC=C1N(CCC1=CCCCC1)C(=O)[C@H](CC(=O)N1CCSCC1)C2`, the activation is 2.39%.

As for `COc1cc(NC(=O)NCC2CCN(Cc3ccc(C)cc3)CC2)cc(OC)c1OC`, the activation was 1.36%.

Take `COc1ccc(-c2ccc3c(c2)C2CC3CCN2CCC#N)cc1` (stereo not drawn): the activation is 4.03%.

`CCC(C)c1ccccc1N1CC(C(=O)N2CCN(S(=O)(=O)c3ccc(F)cc3)CC2)CC1=O` (stereo not drawn): the activation was 1.26%.

Take `CCC(C(=O)Nc1ncccn1)(C(F)(F)F)C(F)(F)F`: the activation was 0.01%.

`CCN1/C(=C\c2ccc3ccccc3[n+]2CC)Sc2cc(C)ccc21`: the activation is 22.8% (active).

Consider `CCc1nnc(NC(=O)CSc2nnnn2-c2cccc(C(C)=O)c2)s1`, for which the activation is -0.49%.

Consider `CCSc1nsc(NC(=O)Nc2cccc(C(C)=O)c2)n1`, for which the activation was 16.5% (active).

As for `CC(C)CNC(=S)NNC(=O)c1ccccc1OC(F)F`, the activation was 0.18%.

For `COc1cccc(N2CCN(C(=O)C3CCCN(S(=O)(=O)c4cnc[nH]4)C3)CC2)c1` (stereo not drawn), the activation is 0.46%.

Turning to `Cc1c(Cl)c([N+](=O)[O-])nn1CCCC(=O)NC(C)c1ccccc1` (stereo not drawn), the activation was -0.09%.

In the case of `COc1ccc(Br)cc1CN(C)CC(=O)Nc1cc([N+](=O)[O-])ccc1OC`, the activation was 0.64%.

For `Cc1nn(C)cc1N1C(=O)c2cccc3c(N)ccc(c23)C1=O`, the activation is 40.2% (active).

For the compound `O=C(c1c(Cl)cccc1Cl)N1CCN(c2cccc3[nH]ccc23)CC1`, the activation was 2.17%.

For `Cc1cc2nc3c(=O)n(Cc4ccccc4)c(=O)[nH]c3nc2cc1N`, the activation is 47.3% (active).

As for `O=C(COC(=O)c1cncc(Br)c1)Nc1ccc(S(=O)(=O)N2CCOCC2)cc1`, the activation was 0.85%.

As for `Cc1ccc(C)c2c1cc(C)c1nnc(SCC(=O)Nc3cccc(C(=O)O)c3)n12`, the activation is 1.47%.

In the case of `CCCc1ccc(C(=O)COC(=O)CN2C(=O)NC3(CCCCC3C)C2=O)cc1` (stereo not drawn), the activation was 5.23%.

On to `CSc1ncccc1C(=O)Nc1nc2ccc(F)cc2s1`, for which the activation is 3.35%.

For `COC(=O)c1ccc(SCc2ccccc2)nc1`, the activation is -0.21%.

Regarding `CCCc1nc(-c2ccccc2O)n(-c2ccccc2)n1`, the activation was -0.09%.

On to `O=C(CNCc1ccc(Cl)cc1)Nc1cccc(C(=O)O)c1`, for which the activation was 18.2% (active).

In the case of `COc1cc(OC)c(-n2cc(-c3ccc(Cl)cc3)[nH]c2=O)cc1Cl`, the activation was 25.2% (active).

For the compound `CCOC(=O)c1ccc(N=C2SC(C(=O)NC)CC(=O)N2CCc2ccccc2)cc1` (stereo not drawn), the activation was 0.37%.

As to `C[C@@H](O)c1nc2ccccc2n1N`, the activation was 6.47%.

Turning to `CN1C(=O)c2cccc3c(N)ccc(c23)C1=O`, the activation was 28.8% (active).

Turning to `Cc1ccc(S(=O)(=O)N(C)CC(=O)NCC(c2ccc(F)cc2)N2CCOCC2)cc1` (stereo not drawn), the activation was 0.75%.

Consider `Cc1ccc(C(=O)N/C(=C/c2ccco2)C(=O)NCCc2c[nH]c3ccccc23)cc1C`, for which the activation was 1.71%.

On to `CC(C)(C)C1CCC(=O)N2CCC[C@]2(c2ccccc2)C1` (stereo partly drawn), for which the activation is -0.26%.
